Results on eight compounds are retold here after PubChem BioAssay (Tox21).

Test [1] is described as follows: qHTS assay to identify small molecule antagonists of the estrogen receptor alpha (ER-alpha) signaling pathway using the BG1 cell line in the presence of 0.1 nM 17-beta-estradiol - cell viability counter screen (AID 1259241). Also: nearly all actives have a fitted effect of over 40% in size. In outline: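 In this screen, hormone-deprived VM7Luc4E2 cells were seeded at 4,000 per well, dosed with compound and 0.1 nM estradiol final, and incubated 22 hr at 37C and 5% CO2; fluorogenic live-cell protease signal reported viability.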

Test [2] is described as follows: qHTS assay to identify small molecule antagonists of the androgen receptor (AR) signaling pathway using the MDA cell line in the presence of 0.5 nM R1881 - cell viability counter screen (AID 1259242). Also: nearly all actives have a fitted effect of over 45% in size. Also: potency is read from the fitted curve at half-maximal effect. The gist of the method:
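Steps: plate MDA-kb2 cells, rest 5 hr at 37C without CO2; pin in compounds in DMSO; add R1881 to 0.5 nM final; incubate 16 hr; add CellTiter-Fluor, 30 min; read fluorescence.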
Background: qHTS replaces the single test concentration by a dilution series.

Test [3] deals with Estrogen receptor (Homo sapiens) (UniProt P03372). Description: qHTS assay to identify small molecule antagonists of the estrogen receptor alpha (ER-alpha) signaling pathway using the BG1 cell line in the presence of 0.1 nM 17-beta-estradiol (AID 1259244). Also: nearly all actives have a fitted effect of over 50% in size. Also: potency is read from the fitted curve at half-maximal effect. In outline:
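Antagonist mode: compounds in DMSO are pinned onto VM7Luc4E2 reporter cells, 0.1 nM final 17beta-estradiol is added, and after 22 h at 37C luciferase luminescence is measured with ONE-Glo.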

Test [4] can be described thus: qHTS assay to identify small molecule HDAC inhibitors (AID 1259364).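 Also: wild-type HCT-116 cells with endogenous class I/II HDAC activity; top concentration of the series differs between compounds; nearly all actives have a fitted effect of over 45% in size.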 The gist of the method:
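Cells (HCT-116, wild type) are seeded at 1,500 per well, incubated overnight, treated with compound in DMSO for 2 hr, then developed with HDAC-Glo I/II reagent for 30 min at room temperature.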

Test [5] is described as follows: qHTS assay to identify small molecule HDAC inhibitors - cell viability counter screen (AID 1259365). Also: series mostly up to about 92 µM; nearly all actives have a fitted effect of over 50% in size. The gist of the method:
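Measured quantity is CellTiter-Glo luminescence from wild-type HCT-116 cells after compound incubation of 2hr at 37C, 5% CO2; reagent developed 30min at room temperature.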

The nature of test [6]: qHTS assay to identify small molecule agonists of the sonic hedgehog signaling (Shh) pathway - cell viability counter screen (AID 1259366). Also: nearly all actives have a fitted effect of over 50% in size. Also: potency is read from the fitted curve at half-maximal effect. The gist of the method:
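In quantitative high-throughput format, 3T3 Gli1-Luc cells were exposed to compounds for 24hr and multiplexed for viability using CellTiter-Fluor, incubated 1hr at 37C before the fluorescence read.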

The nature of test [7]: qHTS assay to identify small molecule antagonists of the sonic hedgehog signaling (Shh) pathway - cell viability counter screen (AID 1259367). Also: nearly all actives have a fitted effect of over 55% in size. Also: potency is read from the fitted curve at half-maximal effect. In outline:
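Tox21 library chemicals were tested on a Gli1-Luc NIH/3T3 clone (2,000 cells/well) stimulated by conditioned medium; viability was quantified as fluorescence from CellTiter-Fluor reagent added at 23 hr.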

Test [8] can be described thus: qHTS assay to identify small molecule agonists of the sonic hedgehog signaling (Shh) pathway (AID 1259368; calls by dose curve;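 also: NIH/3T3-derived 3T3Gli1-Luc cells carrying a stable Gli1-driven firefly luciferase reporter; series mostly up to about 92 µM; nearly all actives have a fitted effect of over 15% in size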). The gist of the method: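 Cells of a mouse NIH/3T3 clone stably expressing luciferase under the Gli1 transcriptional response element are exposed to test chemicals for 24 hr at 37 C. Pathway activation is detected as a rise in luminescence.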
The target in test [9] is Estrogen receptor beta (Homo sapiens) (UniProt Q92731). Description: qHTS assay to identify small molecule agonists of the estrogen receptor beta (ER-beta) signaling pathway (AID 1259377; active = well fitted activation curve with a large enough effect in the signal ratio in the repeat runs, not every such curve was filed as active; the % refers to the signal ratio). In outline: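 Reporter cells (HEK293T, ER-beta-UAS-bla) receive compounds or DMSO after a 6 hr pre-incubation. They then incubate 16 hr at 37C/5% CO2, and fluorescence from LiveBLAzer B/G substrate is measured after 2 hours at room temperature.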
Estrogen receptor beta (Homo sapiens), sequence (Q92731 whole entry, looked up): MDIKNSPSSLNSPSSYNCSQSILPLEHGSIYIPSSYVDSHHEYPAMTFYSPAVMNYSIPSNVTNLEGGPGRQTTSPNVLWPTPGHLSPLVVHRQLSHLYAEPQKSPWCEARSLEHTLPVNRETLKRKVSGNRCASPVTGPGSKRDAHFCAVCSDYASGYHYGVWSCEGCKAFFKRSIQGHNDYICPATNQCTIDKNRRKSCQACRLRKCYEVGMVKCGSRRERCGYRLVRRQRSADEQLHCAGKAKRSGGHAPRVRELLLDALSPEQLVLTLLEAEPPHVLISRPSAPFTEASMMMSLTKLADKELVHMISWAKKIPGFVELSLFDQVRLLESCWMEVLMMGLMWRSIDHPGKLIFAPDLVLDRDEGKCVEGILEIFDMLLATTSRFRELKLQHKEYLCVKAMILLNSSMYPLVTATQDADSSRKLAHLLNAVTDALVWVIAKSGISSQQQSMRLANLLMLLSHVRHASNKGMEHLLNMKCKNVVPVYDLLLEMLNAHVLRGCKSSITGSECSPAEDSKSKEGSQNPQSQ

Test [10] has the same target. Description: qHTS assay to identify small molecule antagonists of the estrogen receptor beta (ER-beta) signaling pathway (AID 1259378; active = well fitted inhibition curve with a large enough effect in the signal ratio in the repeat runs, not every such curve was filed as active; the % refers to the signal ratio; also: potency is read from the fitted curve at half-maximal effect). In outline: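 ER-beta-UAS-bla HEK293T cells in 2% charcoal-stripped FBS medium treated with compound plus 1nM final 17-beta-estradiol for 16 hr at 37C. Beta-lactamase reporter read by FRET substrate fluorescence after 2 hours at room temperature.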

Test [11] in a line: qHTS assay to identify small molecule agonists of the androgen receptor (AR) signaling pathway in the presence of an antagonist - cell viability counter screen (AID 1259379). Also: nearly all actives have a fitted effect of over 25% in size. Also: potency is read from the fitted curve at half-maximal effect. In outline:
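Cytotoxicity is assessed by CellTiter-Fluor in MDA-kb2 cells carrying an MMTV-driven luciferase reporter. Cells receive 3.0uM nilutamide plus compounds at 15 concentrations and incubate 16 hr at 37C without CO2 before fluorescence reading.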

Test [12] can be described thus: qHTS assay to identify small molecule agonists of the estrogen receptor beta (ER-beta) signaling pathway - cell viability counter screen (AID 1259380). Also: nearly all actives have a fitted effect of over 30% in size. Also: potency is read from the fitted curve at half-maximal effect. The gist of the method: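 Cytotoxicity is measured in parallel with the reporter screen: after 16 hr compound exposure at 37C and a 2 hr LiveBLAzer step, CellTiter-Glo is added to the same ER-beta-UAS-bla HEK293T wells and luminescence read after 30 min.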

A short description of test [13]: qHTS assay to identify small molecule antagonists of the estrogen receptor beta (ER-beta) signaling pathway - cell viability counter screen (AID 1259382). Also: nearly all actives have a fitted effect of over 55% in size. Also: potency is read from the fitted curve at half-maximal effect. In outline:
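Cytotoxicity counter screen multiplexed with the beta-lactamase antagonist assay: GripTite HEK293T ER-beta-bla cells were treated 16 hr with test chemicals in the presence of 1nM 17-beta-estradiol, and viability was measured by CellTiter-Glo.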

Test [14] has as its target Estrogen receptor (Homo sapiens) (UniProt P03372). Description: qHTS assay to identify small molecule agonists of the estrogen receptor alpha (ER-alpha) signaling pathway in the presence of an antagonist (AID 1259383; calls by dose curve; also: top concentration of the series differs between compounds; nearly all actives have a fitted effect of over 15% in size). In outline:
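Agonist-mode confirmation in the presence of the ER antagonist ICI-182,780 at 10.0nM final. Breast-derived VM7Luc4E2 reporter cells were exposed to compounds for 22hr, and ERE-driven luciferase was quantified by luminescence.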

A short description of test [15]: qHTS assay to identify small molecule phospholipidosis (PLD) inducers (AID 1259344; active = well fitted curve in the direction sought with a large enough effect; an effect the other way counts as inactive or inconclusive). The gist of the method: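 Image-based: LipidTOX Red pit count/intensity per well and per cell; HepG2, 24 h compound at 37 C, PFA fixation, Hoechst counterstain.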
Test [16] can be described thus: qHTS assay to identify small molecule agonists or antagonists of the thyroid stimulating hormone receptor (TSHR) signaling pathway - wild type cell line counter screen (AID 1259384; calls by dose curve). The gist of the method: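 Wild-type Hek293 cells, 800/well, 18 h at 37C, then compound with Ro20-1724 for 30 min RT. cAMP by HTRF (cAMP-d2/anti-cAMP cryptate), 1 h RT, fluorescence read. 15 concentrations, triplicates.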

In test [17] the target is Thyrotropin receptor (Homo sapiens) (UniProt P16473). Description: qHTS assay to identify small molecule antagonists of the thyroid stimulating hormone receptor (TSHR) signaling pathway (AID 1259385; calls by dose curve; also: nearly all actives have a fitted effect of over 20% in size). In outline:
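TSHR-HEK293 cells (800/well) plated 18 h, then compounds with Ro20-1724 and TSH at 1.5 ng/mL final, 30 min at room temperature. cAMP quantified by HTRF (cAMP-d2/anti-cAMP-cryptate, 1 h); 15 concentrations in triplicate.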

Test [18] can be described thus: qHTS assay to identify small molecule antagonists of the sonic hedgehog signaling (Shh) pathway (AID 1259369; calls by dose curve; also: nearly all actives have a fitted effect of over 45% in size; also: potency is read from the fitted curve at half-maximal effect). In outline: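 Cells are plated and held 4hr at 37 C, compounds (DMSO) are pinned in, conditioned medium is added to stimulate the pathway, and after 24hr luciferase reagent is added for 30min before luminescence is read.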
Test [19] deals with Androgen receptor (Homo sapiens) (UniProt P10275). Description: qHTS assay to identify small molecule antagonists of the androgen receptor (AR) signaling pathway using the MDA cell line in the presence of 0.5 nM R1881 (AID 1259243). Also: nearly all actives have a fitted effect of over 50% in size. Also: potency is read from the fitted curve at half-maximal effect. In outline:
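Stably transfected MDA-kb2 cells express luciferase from an MMTV promoter bearing both AR and GR response elements. Compounds plus 0.5 nM R1881 (final) were incubated 16 hr at 37C without CO2, then luminescence measured.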

For test [20] the target is unchanged. Description: qHTS assay to identify small molecule agonists of the androgen receptor (AR) signaling pathway in the presence of an antagonist (AID 1259381; calls by dose curve; also: nearly all actives have a fitted effect of over 15% in size). The gist of the method: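 Agonist-mode confirmation screen: human MDA-kb2 cells stably expressing luciferase under an MMTV promoter bearing AR and GR response elements, co-treated with 3.0uM nilutamide (final). Luminescence measured after 16hr compound incubation.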

SMILES strings stand for the structures. Values joined by “and” are separate entries in the source; they are usually repeats but may differ in a detail not shown here. Equal entries are not always repeated. Inconclusive results are not listed. The source holds several records for some structures; these can differ, active in one and inactive in another. Active and inactive are the calls of the source. Unless noted, calls follow the shape of the dose curve; as a rule, active = well fitted curve in the direction sought with a large enough effect in the repeat runs; inconclusive = weak or mixed curves; inactive = no such curve, though single readings can be large; an effect the other way counts as inactive or inconclusive.

Androgen receptor (Homo sapiens), sequence (P10275 whole entry, looked up): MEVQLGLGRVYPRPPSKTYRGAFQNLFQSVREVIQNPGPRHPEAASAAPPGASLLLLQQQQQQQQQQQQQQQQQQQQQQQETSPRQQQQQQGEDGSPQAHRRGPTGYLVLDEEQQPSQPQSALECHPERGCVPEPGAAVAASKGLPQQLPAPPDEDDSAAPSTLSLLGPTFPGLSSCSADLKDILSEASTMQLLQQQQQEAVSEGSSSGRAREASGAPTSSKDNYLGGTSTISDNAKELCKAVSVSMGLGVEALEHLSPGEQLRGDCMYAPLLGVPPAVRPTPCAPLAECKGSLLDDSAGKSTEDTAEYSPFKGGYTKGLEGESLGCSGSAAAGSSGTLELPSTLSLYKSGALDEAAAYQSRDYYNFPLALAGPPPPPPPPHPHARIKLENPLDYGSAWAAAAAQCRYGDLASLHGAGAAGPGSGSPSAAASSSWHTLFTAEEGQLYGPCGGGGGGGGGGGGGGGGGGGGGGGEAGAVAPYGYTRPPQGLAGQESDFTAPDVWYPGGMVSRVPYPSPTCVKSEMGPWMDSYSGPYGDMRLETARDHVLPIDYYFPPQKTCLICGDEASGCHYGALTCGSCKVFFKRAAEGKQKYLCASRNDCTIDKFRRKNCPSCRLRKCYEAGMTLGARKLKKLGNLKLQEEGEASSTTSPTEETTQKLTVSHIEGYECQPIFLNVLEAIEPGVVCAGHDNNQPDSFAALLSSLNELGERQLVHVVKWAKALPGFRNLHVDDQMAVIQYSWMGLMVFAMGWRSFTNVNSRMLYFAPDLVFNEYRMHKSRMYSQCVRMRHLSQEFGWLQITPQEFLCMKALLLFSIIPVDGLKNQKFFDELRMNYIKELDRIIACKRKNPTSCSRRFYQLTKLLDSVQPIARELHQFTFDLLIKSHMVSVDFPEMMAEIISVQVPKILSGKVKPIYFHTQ
Estrogen receptor (Homo sapiens), sequence (P03372 whole entry, looked up): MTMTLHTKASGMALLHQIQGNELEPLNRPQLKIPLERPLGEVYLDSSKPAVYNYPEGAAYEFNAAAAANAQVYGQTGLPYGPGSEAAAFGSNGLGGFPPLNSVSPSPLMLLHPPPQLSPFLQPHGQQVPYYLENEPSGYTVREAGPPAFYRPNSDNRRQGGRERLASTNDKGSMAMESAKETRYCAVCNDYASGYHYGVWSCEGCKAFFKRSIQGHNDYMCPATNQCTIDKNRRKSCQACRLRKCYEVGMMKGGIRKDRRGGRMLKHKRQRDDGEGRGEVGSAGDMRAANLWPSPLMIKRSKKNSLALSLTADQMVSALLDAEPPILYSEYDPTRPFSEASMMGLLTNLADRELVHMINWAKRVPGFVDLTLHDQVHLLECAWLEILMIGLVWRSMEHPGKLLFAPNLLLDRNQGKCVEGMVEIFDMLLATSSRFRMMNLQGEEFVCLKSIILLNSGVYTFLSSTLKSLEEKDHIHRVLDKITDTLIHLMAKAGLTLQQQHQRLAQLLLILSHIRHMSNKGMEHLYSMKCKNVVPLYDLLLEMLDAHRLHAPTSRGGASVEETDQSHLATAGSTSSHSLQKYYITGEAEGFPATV
Thyrotropin receptor (Homo sapiens), sequence (P16473 whole entry, looked up): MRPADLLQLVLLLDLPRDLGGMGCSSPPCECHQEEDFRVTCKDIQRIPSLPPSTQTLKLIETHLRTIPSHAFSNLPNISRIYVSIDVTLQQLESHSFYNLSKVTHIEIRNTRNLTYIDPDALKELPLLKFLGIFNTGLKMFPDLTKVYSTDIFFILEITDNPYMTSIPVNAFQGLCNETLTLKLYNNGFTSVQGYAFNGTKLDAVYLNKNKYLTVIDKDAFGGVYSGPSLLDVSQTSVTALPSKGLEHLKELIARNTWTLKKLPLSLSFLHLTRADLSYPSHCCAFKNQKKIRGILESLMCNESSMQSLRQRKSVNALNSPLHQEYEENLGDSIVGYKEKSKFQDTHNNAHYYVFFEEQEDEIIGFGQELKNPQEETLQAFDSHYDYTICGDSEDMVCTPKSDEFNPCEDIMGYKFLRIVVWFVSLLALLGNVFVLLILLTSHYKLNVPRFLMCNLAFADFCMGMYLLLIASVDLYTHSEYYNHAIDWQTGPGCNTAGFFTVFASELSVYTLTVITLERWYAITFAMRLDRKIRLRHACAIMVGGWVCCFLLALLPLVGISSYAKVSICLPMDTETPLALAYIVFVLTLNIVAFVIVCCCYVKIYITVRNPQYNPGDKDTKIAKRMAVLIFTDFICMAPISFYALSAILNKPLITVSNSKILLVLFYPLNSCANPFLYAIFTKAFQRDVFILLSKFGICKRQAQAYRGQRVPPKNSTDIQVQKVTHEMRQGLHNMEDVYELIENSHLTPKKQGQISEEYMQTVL

On to `CCC(N)(CO)CO`, for which the Potency result in test [1], in test [2], in test [3], in test [4], in test [5] and in test [6] was “inactive” in each case. Moreover, the Potency result in test [7], in test [8], in test [9], in test [10], in test [11] and in [12] was “inactive” each time. For the same compound, the Potency result in [13] and in [14] was “inactive” throughout.
Take `Oc1c(Cl)cc(Cl)c2cccnc12`: the Potency entry in test [1], in [2], in test [15], in test [4], in test [8] and in test [14] was “inactive” in each case. For the same compound, the Potency result in [17] is “inactive”. Further, the Potency in [3] is 18.8 µM (active); in test [6] it was 4.22 µM (active); in [12], 4.73 µM (active); in test [13] it was 11.9 µM (active). For the same compound, the result in test [16] was inactive.
Turning to `Oc1ccc(Cl)cc1Sc1cc(Cl)ccc1O`, the Potency result in test [1], in [15], in test [4], in test [5], in [8] and in [14] was “inactive” in each case. The Potency was 29.8 µM (active) in test [2]; 30.6 µM (active) and 29.8 µM (active) in test [3]; 30.6 µM (active) and inactive in [6]; 30.6 µM (active) and inactive in test [7]; 26.6 µM (active) in [18]; 18.8 µM (active) in test [10]. Moreover, the Potency in [11] was 21.6 µM (active) and 26.6 µM (active); in test [12], 48.5 µM (active) and 29.8 µM (active); in [13] it was 48.5 µM (active).
With `Cc1cccc2c1cc1ccc3cccc4ccc2c1c34`, the Potency entry in test [1], in [2], in [3], in test [4], in test [5] and in test [6] was “inactive” throughout. The Potency entry in test [7], in test [8], in [18], in test [12], in test [13] and in [14] was “inactive” throughout.
Consider `Cc1onc(-c2c(Cl)cccc2Cl)c1C(=O)N[C@@H]1C(=O)N2[C@@H]1SC(C)(C)[C@@H]2C(=O)O`, for which the Potency result in test [1], in [2], in test [19], in test [15], in [4] and in test [5] was “inactive” in each case. Further, the Potency entry in test [6], in test [7], in test [8], in test [11], in [12] and in [20] was “inactive” in each case. Besides, the Potency result in test [13] and in test [17] was “inactive” throughout. For the same compound, the outcome in [16] was inactive.
With `C=C(C)C(=O)OCC[N+](C)(C)C`, the Potency result in test [1], in test [2], in [4], in test [6], in test [8] and in test [18] was “inactive” each time. Also, the Potency entry in test [9], in [10], in [11], in [12], in [20] and in [13] was “inactive” in each case. Besides, the Potency in [19] was 30.5 µM (active). For the same compound, in test [16], the result was inactive.
In the case of `CCCCCCCCOc1ccccc1C(=O)Nc1ccc(C(=O)OCC[N+](C)(CC)CC)cc1`, the Potency result in [1], in [2], in [3], in test [15], in test [4] and in [5] was “inactive” throughout. Further, the Potency result in test [6], in test [7], in test [8], in test [11], in [14] and in test [17] was “inactive” throughout. Also, the Potency in test [12] and in [13] was 23.7 µM (active) in each case. Further, the outcome in [16] was inactive.
`N/C(=N\N=C\c1ccc(Cl)cc1)N/N=C/c1ccc(Cl)cc1`: the Potency entry in test [1], in test [2], in test [3], in test [15], in test [4] and in [5] was “inactive” in each case. The Potency entry in test [6], in [7], in [8], in test [9] and in test [14] was “inactive” throughout. Moreover, the Potency in [11] and in test [12] was 29.8 µM (active) throughout. For the same compound, the call in test [16] was inactive.
